Bioassay records: PubChem BioAssay, National Center for Advancing Translational Sciences (NCATS)
Pf growth 48h = inhibits P. falciparum growth in the first generation, 48 h; P. falciparum luciferase growth in erythrocytes, 48 h; 310,000 compounds, 5.9% hits; Potency, µM (titrated, usually from 28.7 µM), for inactives: at the top dose activity change, negative = inhibition, hits mostly inhibitors; note: potency is the fitted concentration of half-maximal effect
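In quantitative HTS format, infected erythrocytes bearing luciferase-reporter parasites were treated for a single generation at 37 C. Luminescence after adding detection reagent served as the growth measure.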
Marburg entry inh = Marburg virus entry inhibition; Marburg virus pseudotyped entry inhibition, cell reporter; Potency, µM (top dose mostly 37.8 µM), without a hit: top-dose activity change, negative = inhibition, hits mostly inhibitors; 300,000 compounds, 1.8% hits; AID 540276; calls by dose curve; tested in HEK293 cells; note: potency is the fitted concentration of half-maximal effect
HCMV inh = inhibitors of human cytomegalovirus; HFF cells, HCMV-luciferase reporter, 72 h; hits give low values; activity change, negative = inhibition, % at 57.5 µM; 410,000 compounds, 4.5% hits; AID 1259415; in the data active = activity change below about -60%; inconclusive = no clear call, values can overlap the other calls; inactive = above about -39%
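Two compound doses tested in HFFs infected with HCMV-luciferase, MOI 1 PFU/cell, 72 h at 37C. Lysate luminescence read with OneGlo; data normalized against buffer-only and 10uM Salinomycin inhibitor controls.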
LASV entry inh = blocks Lassa virus binding to or entry into cells | Lassa virus pseudotype entry inhibition, cell reporter | Potency, µM (doses to about 37.9 µM), without a hit: at the highest dose activity change, negative = inhibition, most hits filed as inhibitors | 300,000 compounds, 1.2% hits; calls by dose curve; tested in HEK293 cells; note: potency is the fitted concentration of half-maximal effect; nearly all actives have a fitted effect of over 50% in size
HCV inh = inhibitors of hepatitis C virus infection; 340,000 compounds, 3.4% hits; AID 651820; Huh7.5.1 HCVcc-Cre infection, luciferase reporter, 44 h; Potency, µM (top dose mostly 41.8 µM), inactives show top-dose activity change, negative = inhibition, hits mostly inhibitors; note: potency is the fitted concentration of half-maximal effect
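Infectious HCV cell culture screen: compound-treated cells (1,000/well, pre-plated 4 h) are infected with HCVcc-Cre at roughly 0.5 moi and grown 44 h. Infection is quantified by luciferase signal after 15 min substrate incubation at room temperature.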
Pf growth 96h = P. falciparum growth inhibition at 96 hour, primary screen for plastid delayed-death inhibitors; AID 504834; P. falciparum luciferase reporter growth, 96 h; 320,000 compounds, 6.9% hits; Potency, µM (series often up to 28.7 µM), for inactives: at the top dose activity change, negative = inhibition, hits mostly inhibitors; note: potency is the fitted concentration of half-maximal effect
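Infected RBCs, 2% Hct / 0.05% parasitemia final; luciferase-reporter P. falciparum; cpd 96 h, 37 C, 5% CO2; luciferase detection reagent; luminescence.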
* marks the source's active call; other numbers are inactive results; [ ] = remark or other dose. Rows were chosen to be rich in hits. Some 14% of all compounds tested hit in one or more screens of this group. Unless noted, calls come from the whole dose curve; as a rule, active = well fitted inhibition curve with a large enough effect; inconclusive = small, poorly fitted or top-dose-only effect, or another doubt; inactive = no such curve, though single readings can be large or run the other way. % is set by controls: 0 for no effect and ±100 for the full control effect.

What do the screens show for `COc1ccc(CCn2nnnc2C(C(C)C)N2CCN(c3ncccn3)CC2)cc1OC` (stereo not drawn)?
Pf growth 48h: 9.3µM*; Marburg entry inh: inconclusive; HCMV inh: 37; LASV entry inh: 3%; HCV inh: inconclusive; Pf growth 96h: inconclusive

What do the screens show for `CCOc1ccc2nc(NC(=O)C3CCCN(S(=O)(=O)c4c(C)noc4C)C3)sc2c1` (stereo not drawn)?
Pf growth 48h: inconclusive; HCMV inh: -21; HCV inh: 11µM*; Pf growth 96h: 13µM*

What do the screens show for `CC(C)C(=O)N1CCC1(C)C(=O)Nc1nc2ccccc2[nH]1` (stereo not drawn)?
HCMV inh: -26

What do the screens show for `CCc1ccccc1N1C(=O)CC(N2CCc3ccccc32)C1=O` (stereo not drawn)?
Pf growth 48h: 10%; Marburg entry inh: inconclusive; HCMV inh: 24; LASV entry inh: -5%; HCV inh: -1%; Pf growth 96h: inconclusive

Results for CC(C)(C)n1cc(C(=O)c2ccc3ccccc3c2O)cn1 ?
Pf growth 48h: inactive; Marburg entry inh: 4µM*; HCMV inh: inconclusive; LASV entry inh: 13µM*; HCV inh: -28%; Pf growth 96h: inactive

Results for CC(=O)c1ccc(Nc2nc3ccccc3nc2-n2nc(C)cc2C)cc1 ?
Marburg entry inh: 10%[46.1 µM]; HCMV inh: -27; LASV entry inh: 21%[46.1 µM]

What do the screens show for `COC(=O)C1CC23C=CCN4CCC5(c6ccccc6NC15C2C)C43` (stereo not drawn)?
Pf growth 48h: 1.5µM*; Marburg entry inh: inconclusive; HCMV inh: -84*; LASV entry inh: inconclusive; HCV inh: -4%; Pf growth 96h: -5%

What do the screens show for `CC(=O)c1ccc(NC(=O)C2CCC(CNS(=O)(=O)c3cccs3)CC2)cc1` (stereo not drawn)?
Marburg entry inh: 1%[46.1 µM]; HCMV inh: 4; LASV entry inh: 31%[46.1 µM]

What do the screens show for `N#Cc1nc(-c2ccc(COc3ccc(Cl)cc3)o2)oc1N1CCC(C(N)=O)CC1`?
Marburg entry inh: 13%[46.1 µM]; HCMV inh: -65*; LASV entry inh: -13%[46.1 µM]

What do the screens show for `Cc1ccccc1CC(=O)NC1CCCCCC1`?
Pf growth 48h: 0%; HCMV inh: 14; HCV inh: 3%; Pf growth 96h: inconclusive

How did COc1ccc(N2CCN(C(=O)C3CCCN(S(=O)(=O)c4ccc(C)cc4)C3)CC2)cc1 (stereo not drawn) do in these assays?
Pf growth 48h: inconclusive; Marburg entry inh: -27%[46.1 µM]; HCMV inh: inconclusive; HCV inh: 2.5µM*; Pf growth 96h: 35%

What do the screens show for `CCN(CC)c1ccc(-c2n[nH]c(=S)n2-c2ccccc2)cc1`?
Pf growth 48h: -27%; Marburg entry inh: -6%[46.1 µM]; HCMV inh: 67; LASV entry inh: inconclusive; HCV inh: 11µM*; Pf growth 96h: inconclusive

Results for CN1CCN(C2=C(NS(=O)(=O)c3cccs3)C(=O)c3ccccc3C2=O)CC1 ?
Pf growth 48h: inconclusive; Marburg entry inh: inconclusive; HCMV inh: -31; LASV entry inh: inconclusive; HCV inh: 11µM*; Pf growth 96h: inconclusive

What do the screens show for `Fc1ccc(NC(=S)NCc2ccccc2Cl)cc1`?
Pf growth 48h: 12%; Marburg entry inh: 38%; HCMV inh: -70*; LASV entry inh: -3%; HCV inh: -14%; Pf growth 96h: 8%

How did Brc1cc(Br)c2nc3c(cc2c1)CCC3 do in these assays?
Pf growth 48h: 16%; HCMV inh: -27; HCV inh: 10µM*; Pf growth 96h: 20%

How did COc1cccc(/C=C/C(=O)NNC(=O)CCN2CCN(Cc3ccccc3)CC2)c1 do in these assays?
Pf growth 48h: -39%; Marburg entry inh: inconclusive; HCMV inh: 0; LASV entry inh: -22%[46.1 µM]; HCV inh: -12%; Pf growth 96h: -44%

Results for COc1ccc(-c2oc3cccnc3c2/C=C/c2ccc(OC)c(OC)c2)cc1 ?
Pf growth 48h: inconclusive; HCMV inh: -25; HCV inh: inconclusive; Pf growth 96h: 12µM*

What do the screens show for `Cc1ccc(Cn2cnc3sc4c(c3c2=O)CCC4)c(C)c1`?
Pf growth 48h: inconclusive; Marburg entry inh: 2%; HCMV inh: -17; LASV entry inh: 9%; HCV inh: inconclusive; Pf growth 96h: 1.9µM*

What do the screens show for `COCCNC(=O)CSc1nc(-c2ccc(C)cc2)nc2c1c(=O)n(C)c(=O)n2C`?
HCMV inh: -8; LASV entry inh: 28%[46.1 µM]

Results for CC(C)(C)OC(=O)N1CCC2(CC1)Oc1ccc(F)cc1C(=O)C21CC(c2cccnc2)=NO1 (stereo not drawn) ?
Pf growth 48h: 10µM*; HCMV inh: 38; HCV inh: 23%; Pf growth 96h: inconclusive

Results for CCOc1ccccc1C1CC(=O)Nc2cc3c(cc21)OCCO3 (stereo not drawn) ?
Marburg entry inh: 8.2µM*; HCMV inh: -99*; LASV entry inh: inconclusive; HCV inh: inconclusive; Pf growth 96h: -15%

Results for CCCOC(=O)CSC1=C(C#N)[C@H](c2ccccc2OC)[C@H](C#N)C(=O)N1 ?
Marburg entry inh: 6%

What do the screens show for `Cc1ccc(N2CCN(c3c(CN4CCCC4)c(=O)oc4ccccc34)CC2)c(C)c1`?
Marburg entry inh: 4%[46.1 µM]; HCMV inh: -8; LASV entry inh: inconclusive

What do the screens show for `COc1ccc(OC)c(S(=O)(=O)Nc2ccc(O)c3ccccc23)c1`?
Pf growth 48h: 1.2µM*; Marburg entry inh: inconclusive; HCMV inh: -24; LASV entry inh: inconclusive; HCV inh: inconclusive

Results for Cc1c(NC(=O)CCCCCN2C(=O)C3C4C=CC(C4)C3C2=O)c(=O)n(-c2ccccc2)n1C (stereo not drawn) ?
Pf growth 48h: 14%; HCMV inh: 3; HCV inh: 20%; Pf growth 96h: 9.3µM*

How did COc1cccc(Nc2ccc(-n3ccnc3)nn2)c1 do in these assays?
Pf growth 48h: inconclusive; Marburg entry inh: 16%[46.1 µM]; HCMV inh: -13; LASV entry inh: 16%; HCV inh: -27%; Pf growth 96h: 66%

How did COc1ccc(CC2C(=O)NC(C)C(=O)N(C)C3Cc4ccc(cc4)Oc4cc(ccc4O)CC(C(=O)NC(C)C(=O)NC(C)C(=O)N2C)N(C)C3=O)cc1 (stereo not drawn) do in these assays?
Marburg entry inh: inconclusive; HCMV inh: -101*; LASV entry inh: inconclusive; HCV inh: inconclusive
